Measured values as given in PubChem BioAssay (Tox21).
Records with an inconclusive call do not appear. The source made the active and inactive calls. Unless noted, calls come from the whole dose curve; as a rule, active = well fitted curve in the direction sought with a large enough effect in the repeat runs; inconclusive = weak or mixed curves; inactive = no such curve, though single readings can be large; an effect the other way counts as inactive or inconclusive.

Assays:
[1] = qHTS assay to identify small molecule agonists of the peroxisome proliferator-activated receptor delta (PPARd) signaling pathway - cell viability counter screen (AID 743211); conditions: PPARd-bla HEK293H viability, CellTiter-Glo luminescence, 17 h; series mostly up to 62.6 µM; note: % is set by controls: 0 for no effect and ±100 for the full control effect; nearly all actives have a fitted effect of over 55% in size
How it was run: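 Viability of GeneBLAzer PPARd UAS-bla HEK293H cells was assessed after 17 h compound incubation at 37C, using CellTiter-Glo reagent added after the reporter read and luminescence recorded 30 min later.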

[2] = molecular target: Peroxisome proliferator-activated receptor delta (Homo sapiens) (UniProt Q03181); assay: qHTS assay to identify small molecule agonists of the peroxisome proliferator-activated receptor delta (PPARd) signaling pathway (AID 743212; calls by dose curve; note: % is set by controls: 0 for no effect and ±100 for the full control effect); conditions: HEK293H PPARd-UAS-bla, beta-lactamase FRET ratio, 17 h; series mostly up to 62.6 µM
Sequence of Peroxisome proliferator-activated receptor delta (Homo sapiens) (Q03181 whole entry, looked up): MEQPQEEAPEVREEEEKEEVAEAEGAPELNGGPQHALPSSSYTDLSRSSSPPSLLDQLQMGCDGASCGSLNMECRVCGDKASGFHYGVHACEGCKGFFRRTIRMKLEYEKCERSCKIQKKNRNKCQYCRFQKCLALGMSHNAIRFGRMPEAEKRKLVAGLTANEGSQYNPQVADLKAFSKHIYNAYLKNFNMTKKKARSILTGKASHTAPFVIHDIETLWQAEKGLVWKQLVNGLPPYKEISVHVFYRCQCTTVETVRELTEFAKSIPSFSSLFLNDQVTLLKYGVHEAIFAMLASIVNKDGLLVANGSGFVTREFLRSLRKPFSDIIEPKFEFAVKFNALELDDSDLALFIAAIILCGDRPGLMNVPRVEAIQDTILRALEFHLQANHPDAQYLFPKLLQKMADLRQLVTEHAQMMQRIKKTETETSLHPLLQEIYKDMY
How it was run: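 GeneBLAzer UAS-bla HEK293H cells carrying a PPARδ construct were exposed to compounds at 37 °C. Beta-lactamase activity was read by FRET fluorescence after 2 h at room temperature with LiveBLAzer B/G substrate.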

[3] = qHTS assay to identify small molecule antagonists of the peroxisome proliferator-activated receptor delta (PPARd) signaling pathway - cell viability counter screen (AID 743213); conditions: PPARd-bla HEK293H viability, CellTiter-Glo luminescence, 17 h; series mostly up to 62 µM; note: % is set by controls: 0 for no effect and ±100 for the full control effect; nearly all actives have a fitted effect of over 50% in size
How it was run: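 PPARd-bla HEK293H cells were treated with compounds plus agonist L165041 (300 nM final) for 17 h at 37 C. Viability was then read in the same wells by CellTiter-Glo luminescence after 30 min at room temperature.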

[4] = qHTS assay to identify small molecule agonists of the farnesoid-X-receptor (FXR) signaling pathway - cell viability counter screen (AID 743218); conditions: FXR-bla HEK293T viability, CellTiter-Glo luminescence, 16 h; series mostly up to 62.6 µM; note: % is set by controls: 0 for no effect and ±100 for the full control effect; nearly all actives have a fitted effect of over 45% in size
How it was run: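 FXR-UAS-bla HEK 293T cells exposed to compounds for 16 h at 37C. Cytotoxicity read in the same wells by CellTiter-Glo luminescence after 30 min at room temperature, following the beta-lactamase FRET read.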

[5] = qHTS assay to identify small molecule antagonists of the farnesoid-X-receptor (FXR) signaling pathway - cell viability counter screen (AID 743221; active = well fitted cell-killing curve with a large enough effect in the repeat runs, not every such curve was filed as active; note: % is set by controls: 0 for no effect and ±100 for the full control effect; nearly all actives have a fitted effect of over 50% in size); conditions: FXR-bla HEK293T viability, CellTiter-Glo luminescence, 16 h; series mostly up to 62.6 µM
How it was run: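 Quantitative HTS of the Tox21 10K library run in parallel with the beta-lactamase reporter read. HEK 293T cells carrying a UAS-driven bla reporter got compound and 50 uM CDCA (final) for 16 h; ATP-based luminescence followed.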

[6] = molecular target: Vitamin D3 receptor (Homo sapiens) (UniProt P11473); assay: qHTS assay to identify small molecule agonists of the vitamin D receptor (VDR) signaling pathway (AID 743222; calls by dose curve; note: % is set by controls: 0 for no effect and ±100 for the full control effect); conditions: HEK293T VDR-UAS-bla, beta-lactamase FRET ratio, 16 h; series mostly up to 63.5 µM
Sequence of Vitamin D3 receptor (Homo sapiens) (P11473 whole entry, looked up): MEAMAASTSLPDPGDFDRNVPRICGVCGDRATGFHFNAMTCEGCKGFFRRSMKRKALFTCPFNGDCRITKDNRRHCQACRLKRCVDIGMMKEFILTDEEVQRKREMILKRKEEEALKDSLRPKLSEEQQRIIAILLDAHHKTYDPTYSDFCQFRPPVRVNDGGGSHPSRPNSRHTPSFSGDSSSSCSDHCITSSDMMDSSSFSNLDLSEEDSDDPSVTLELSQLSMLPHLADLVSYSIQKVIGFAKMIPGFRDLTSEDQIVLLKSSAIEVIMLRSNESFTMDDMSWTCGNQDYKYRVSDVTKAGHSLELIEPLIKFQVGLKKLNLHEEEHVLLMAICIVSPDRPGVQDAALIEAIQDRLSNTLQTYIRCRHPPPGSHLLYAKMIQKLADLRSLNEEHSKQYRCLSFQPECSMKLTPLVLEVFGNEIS
How it was run: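 VDR-bla cells plated 4 h at 37 C, then exposed to compounds for 16 h at 37 C. Beta-lactamase reporter activity measured by fluorescence after 2 h room-temperature loading with LiveBLAzer B/G FRET substrate.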

[7] = qHTS assay to identify small molecule agonists of the vitamin D receptor (VDR) signaling pathway - cell viability counter screen (AID 743224); conditions: VDR-bla HEK293T viability, CellTiter-Glo luminescence, 16 h; series mostly up to 62.6 µM; note: nearly all actives have a fitted effect of over 50% in size; note: potency is the fitted concentration of half-maximal effect
How it was run: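 VDR-bla cells, 4 h after plating, exposed to compounds for 16 h at 37C; viability then read in the same wells as CellTiter-Glo luminescence after 30 min at room temperature, following the bla FRET read.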

[8] = qHTS assay to identify small molecule antagonists of the vitamin D receptor (VDR) signaling pathway - cell viability counter screen (AID 743225); conditions: VDR-bla HEK293T viability, CellTiter-Glo luminescence, 16 h; series mostly up to 61 µM; note: % is set by controls: 0 for no effect and ±100 for the full control effect; nearly all actives have a fitted effect of over 50% in size
How it was run: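 Cells (VDR-UAS-bla HEK 293T) are plated, rested 4 h at 37C, dosed with compound and 3 nM final 1-alpha,25-dihydroxy vitamin D3, and incubated 16 h. Viability is taken from CellTiter-Glo luminescence in the reporter wells.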

[9] = qHTS assay to identify small molecule agonists of the NFkB signaling pathway (AID 1159509; active = well fitted curve in the direction sought with a large enough effect in the signal ratio in the repeat runs, not every such curve was filed as active; the % refers to the signal ratio; note: % is set by controls: 0 for no effect and ±100 for the full control effect); conditions: NFkB-bla ME-180 cells, beta-lactamase FRET ratio, 5 h; series mostly up to 61 µM
How it was run: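 ME-180 NFkB-bla, 2,000 cells/well, overnight plating; cpd pinned in DMSO, 5 h 37 C; B/G FRET substrate 1.5 h RT; ex 405, em 460/530 nm.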

[10] = qHTS assay to identify small molecule agonists of the endoplasmic reticulum stress response signaling pathway (AID 1159516; active = well fitted activation curve with a large enough effect in the signal ratio in the repeat runs, not every such curve was filed as active; the % refers to the signal ratio; note: % is set by controls: 0 for no effect and ±100 for the full control effect); conditions: ESRE-bla HeLa, ER stress beta-lactamase reporter, 5 h; series mostly up to 61 µM
How it was run: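 CellSensor ESRE-bla HeLa cells, 1,500 per well, plated overnight, then exposed to compounds for 5 hr at 37 C. Beta-lactamase reporter read with LiveBLAzer B/G FRET substrate after 2 hr at room temperature, 405 nm excitation, 460 and 530 nm emission.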

[11] = qHTS assay to identify small molecule agonists of the endoplasmic reticulum stress response signaling pathway - cell viability counter screen (AID 1159517; calls by dose curve); conditions: ESRE-bla HeLa viability, CellTiter-Glo luminescence, 5 h; series mostly up to 61 µM
How it was run: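 ESRE-bla HeLa cells, 1,500 per well, seeded overnight then treated with compounds for 5 hr at 37 C. After the beta-lactamase read, viability in the same wells is measured by CellTiter-Glo luminescence after 30 min at room temperature.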

[12] = qHTS assay to identify small molecule antagonists of the retinoid-related orphan receptor gamma (ROR-gamma) signaling pathway - cell viability counter screen (AID 1159520); conditions: Tet-on RORgamma CHO cells viability, ATP luminescence, 16 h; series mostly up to 92.4 µM
How it was run: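 Tet-on ROR gamma CHO cells were given compounds for 2 hr, then doxycycline hyclate at 1 uM final, and incubated 16 hr at 37 C. Viability was measured as ATP content by CellTiter-Glo luminescence.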

[13] = qHTS assay to identify small molecule agonists of the AP-1 signaling pathway - cell viability counter screen (AID 1159525; calls by dose curve; note: nearly all actives have a fitted effect of over 55% in size); conditions: ME-180 AP-1-bla cells viability, ATP luminescence, 5 h; series mostly up to 76.8 µM
How it was run: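 AP-1-bla ME-180 cells in Opti-MEM with 0.5% dialyzed FBS, compound exposure 5 h at 37 C in 15-point titration. Viability read in the same wells as ATP content by CellTiter-Glo luminescence, normalised to tetra-n-octylammonium bromide and DMSO controls.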

[14] = qHTS assay to identify small molecule agonists of the AP-1 signaling pathway (AID 1159526; calls by dose curve; note: % is set by controls: 0 for no effect and ±100 for the full control effect); conditions: ME-180 (cervical carcinoma) AP-1-bla reporter, beta-lactamase FRET ratio, 5 h; series mostly up to 76.8 µM
[15] = molecular target: Bile acid receptor (Homo sapiens) (UniProt Q96RI1); assay: qHTS assay to identify small molecule antagonists of the farnesoid-X-receptor (FXR) signaling pathway (AID 743217; active = well fitted inhibition curve with a large enough effect in the signal ratio in the repeat runs, not every such curve was filed as active; the % refers to the signal ratio; note: % is set by controls: 0 for no effect and ±100 for the full control effect); conditions: HEK293T FXR-UAS-bla, beta-lactamase ratio, CDCA-stimulated, 16 h; series mostly up to 62.6 µM
Sequence of Bile acid receptor (Homo sapiens) (Q96RI1 whole entry, looked up): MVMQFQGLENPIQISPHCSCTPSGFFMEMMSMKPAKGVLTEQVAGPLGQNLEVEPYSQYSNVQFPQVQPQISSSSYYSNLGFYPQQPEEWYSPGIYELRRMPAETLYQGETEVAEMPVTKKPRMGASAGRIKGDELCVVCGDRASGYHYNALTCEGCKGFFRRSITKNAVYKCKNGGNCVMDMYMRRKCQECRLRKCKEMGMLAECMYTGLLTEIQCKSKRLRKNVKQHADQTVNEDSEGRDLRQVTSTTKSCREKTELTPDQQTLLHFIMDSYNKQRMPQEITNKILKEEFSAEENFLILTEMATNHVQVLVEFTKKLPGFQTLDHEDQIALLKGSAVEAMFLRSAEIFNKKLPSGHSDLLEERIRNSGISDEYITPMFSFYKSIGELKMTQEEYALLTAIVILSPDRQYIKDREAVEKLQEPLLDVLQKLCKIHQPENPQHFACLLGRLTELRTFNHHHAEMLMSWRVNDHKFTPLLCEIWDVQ
How it was run: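 FXR-UAS-bla HEK 293T cells (beta-lactamase reporter) given compound plus chenodeoxycholic acid (50 uM final), 16 h at 37C. LiveBLAzer B/G FRET substrate added for 2 h at room temperature; fluorescence read.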

[16] = molecular target: Bile acid receptor (Homo sapiens) (UniProt Q96RI1); assay: qHTS assay to identify small molecule agonists of the farnesoid-X-receptor (FXR) signaling pathway (AID 743220; active = well fitted activation curve with a large enough effect in the signal ratio in the repeat runs, not every such curve was filed as active; the % refers to the signal ratio; note: % is set by controls: 0 for no effect and ±100 for the full control effect); conditions: HEK293T FXR-UAS-bla, beta-lactamase FRET ratio, 16 h; series mostly up to 62.6 µM
How it was run: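 Beta-lactamase reporter under UAS control in GeneBLAzer FXR HEK 293T cells (5000/well) measured with LiveBLAzer FRET substrate after 2 h at room temperature. Compound exposure lasted 16 h at 37C.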

[17] = molecular target: Peroxisome proliferator-activated receptor delta (Homo sapiens) (UniProt Q03181); assay: qHTS assay to identify small molecule antagonists of the peroxisome proliferator-activated receptor delta (PPARd) signaling pathway (AID 743215; active = well fitted inhibition curve with a large enough effect in the signal ratio in the repeat runs, not every such curve was filed as active; the % refers to the signal ratio); conditions: HEK293H PPARd-UAS-bla, beta-lactamase FRET ratio, antagonist, 17 h; series mostly up to 62 µM
How it was run: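 PPARd-bla HEK293H cells (UAS-bla reporter) preincubated 5 h, then given compound plus 300 nM final L165041 agonist for 17 h at 37 C. Beta-lactamase activity read by LiveBLAzer B/G FRET substrate fluorescence after 2 h at room temperature.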

[18] = molecular target: Vitamin D3 receptor (Homo sapiens) (UniProt P11473); assay: qHTS assay to identify small molecule antagonists of the vitamin D receptor (VDR) signaling pathway (AID 743223; active = well fitted inhibition curve with a large enough effect in the signal ratio in the repeat runs, not every such curve was filed as active; the % refers to the signal ratio; note: % is set by controls: 0 for no effect and ±100 for the full control effect); conditions: VDR-UAS-bla HEK293T, beta-lactamase FRET ratio, 16 h; series mostly up to 61 µM
How it was run: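 Fluorescence from LiveBLAzer B/G FRET substrate, read after 2 h at room temperature, reflects beta-lactamase reporter activity in VDR-bla cells treated 16 h at 37C with compounds and agonist 1alpha,25-dihydroxyvitamin D3 (3 nM final).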

[19] = molecular target: Nuclear receptor ROR-gamma (Homo sapiens) (UniProt P51449); assay: qHTS assay to identify small molecule antagonists of the retinoid-related orphan receptor gamma (ROR-gamma) signaling pathway (AID 1159521; note: nearly all actives have a fitted effect of over 50% in size; note: potency is the fitted concentration of half-maximal effect); conditions: Tet-on RORgamma CHO cells, RORE-luciferase, 16 h; series mostly up to 92.4 µM
How it was run: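 RORγ antagonism is scored from reduced reporter luminescence in Tet-on CHO cells. Induction used 1 uM final doxycycline hyclate for 16 h at 37 C, following a 2 h compound exposure.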

Fc1c(F)c(F)c(Br)c(F)c1F
inactive: Potency [1] | Potency [2] | Potency [3] | Potency [4] | Potency [5] | outcome [6] | Potency [7] | Potency [8] | outcome [9] | outcome [10] | outcome [11] | Potency [12] | outcome [13] | outcome [14]

C=CC(=O)NCOCC(C)C
inactive: Potency [1] | Potency [3] | Potency [15] | Potency [4] | Potency [16] | outcome [6] | Potency [7] | Potency [8] | outcome [9] | outcome [10] | outcome [11] | Potency [12] | outcome [13] | outcome [14]

CC1(C)C2=CCCC(C)(C)[C@]23CC[C@H]1C3
inactive: Potency [3] | Potency [17] | Potency [15] | Potency [16] | Potency [5] | outcome [6] | outcome [18] | Potency [7] | outcome [9] | outcome [10] | outcome [11] | Potency [12] | outcome [13] | outcome [14]

c1ccc(COCc2ccccc2)cc1
inactive: Potency [1] | Potency [3] | Potency [17] | Potency [15] | Potency [4] | Potency [16] | Potency [5] | outcome [6] | outcome [18] | Potency [7] | Potency [8] | outcome [9] | outcome [10] | Potency [12] | Potency [19] | outcome [14]

CCCCCCCCCCCCCCCCBr
inactive: Potency [1] | Potency [2] | Potency [3] | Potency [17] | Potency [4] | Potency [5] | outcome [6] | outcome [18] | Potency [7] | Potency [8] | outcome [9] | outcome [10] | activity, negative = cytotoxicity [12] 1.45% [at 19 µM] | activity change, negative = inhibition [19] 15.4% [at 19 µM] | viability change, negative = cytotoxic [13] 3.43% [at 15.8 µM] | activation [14] -6.6% [at 15.8 µM]

CC1(C)C(=O)N(Br)C(=O)N1Cl
inactive: Potency [1] | Potency [2] | Potency [3] | Potency [17] | Potency [4] | Potency [5] | outcome [6] | outcome [18] | Potency [7] | Potency [8] | outcome [9] | outcome [10] | outcome [11] | outcome [13]

CC1CC(O)CC(C)(C)C1 (stereo not drawn)
inactive: Potency [1] | Potency [2] | Potency [3] | Potency [17] | Potency [15] | Potency [5] | outcome [6] | outcome [18] | Potency [7] | Potency [8] | outcome [9] | outcome [10] | outcome [11] | Potency [12] | outcome [13] | outcome [14]

CC(C)(C)CC(C)(C)c1ccc(OCCO)cc1
active: Potency [7] 38.7 µM | Potency [19] 19.2 µM
inactive: Potency [16] | outcome [18] | outcome [9] | outcome [10] | outcome [11] | outcome [13] | outcome [14]

CCCCOC(=O)CCS
inactive: Potency [1] | Potency [2] | Potency [3] | Potency [17] | Potency [4] | Potency [16] | Potency [5] | outcome [6] | Potency [7] | Potency [8] | outcome [9] | outcome [10] | outcome [11] | Potency [12] | outcome [13] | outcome [14]

Nc1ccc(Cl)cc1[N+](=O)[O-]
inactive: Potency [1] | Potency [3] | Potency [17] | Potency [4] | Potency [5] | outcome [6] | outcome [18] | Potency [7] | Potency [8] | outcome [9] | outcome [10] | outcome [11] | Potency [12] | outcome [14]
